Bioassay records: PubChem, several laboratories
esBAF inh – Bmi1 luciferase reporter increase in mESCs, primary screen, esBAF inhibitor project, mouse ES cells, Bmi1 luciferase knock-in, single point; 24 h; 100% = twice the neutral-well signal; reporter increase, % at 12.5 µM; hit rate 2% among 350,000; AID 602393, 2012; in the data active = activation above about 40%;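 note: a rise in the Bmi1 reporter signal indicates esBAF inhibition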
NadD block – inhibitors of S. aureus NadD, primary screen, biochemical, colorimetric, uHTS | purified NadD enzyme, colorimetric absorbance read-out | inhibition, % at 20 µM | hit rate 0.78% among 360,000 | AID 602399, 2012; in the data active = inhibition above about 26%
Vif inh – HIV Vif self-association inhibitors, primary screen, imaging, HEK293T, single point; HEK293T cells, Vif self-association by quenched fluorescence, 24 h; inhibition, % at 7.49 µM; hit rate 0.35% among 340,000; AID 602346, 2012; in the data active = inhibition above about 50%, passing the limit was not always enough
SKN-1 block – suppressors of acrylamide-induced Pgst-4::GFP reporter in worms, primary screen, SKN-1 inhibitor project, whole organism, uHTS, GFP/RFP fluorescence ratio, strain VP596; inhibition, % at 21.8 µM; hit rate 0.49% among 360,000; C. elegans VP596 Pgst-4::GFP/RFP ratio, 24 h; AID 624304, 2012;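 active = interference check ratio from 0.5 to 1.5 plus GFP to RFP signal ratio inhibition reaching or exceeding a fixed threshold, cut at about 30% in these data, passing the limit was not always enough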
SMARCA2 activ – SMARCA2 (BRM) function activators, primary screen, cell-based, luminescence, high throughput; MG213 cells, MMTV-luciferase reporter, dexamethasone, overnight; activation, % at 9.1 µM; hit rate 1% among 370,000; in the data active = activation above about 7.8%
NR3A LBD binder – binders of NR3A ligand-binding domain, primary screen, biophysical, differential scanning fluorimetry, uHTS; AID 1259313, 2017; Glutamate receptor ionotropic, NMDA 3A (GRIN3A) ligand-binding domain; hit rate 2.5% among 340,000; NR3A LBD differential scanning fluorimetry, Tm shift; 0% = protein alone, 100% = glycine-bound protein; Tm shift relative to glycine control, % at 25 µM;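 active = melting temperature shift of at least 10% of the positive control shift, at one fixed dose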
Hits are given with their value; n = inactive; u = inconclusive; x = no result shown. A selection: hits, their analogues and other compounds. The true share with any hit is near 5.2%.

SMILES	esBAF inh	NadD block	Vif inh	SKN-1 block	SMARCA2 activ	NR3A LBD binder
C[C@H]1CN([C@@H](C)CO)C(=O)c2cccc(NC(=O)C3CC3)c2O[C@@H]1CN(C)Cc1ccncc1	n	x	x	x	x	x
Fc1ccc(-c2cc3nc4c(c(N5CCOCC5)n3n2)CCCC4)cc1	53	n	n	n	n	n
CC(=O)Nc1ccc(N=Nc2ccc(O)cc2)cc1	x	n	n	n	n	15.1
C(#CC1CCCC1)c1ccc2c(c1)COc1c3ccccc3nn1-2	60	n	n	n	n	n
Cc1ccc(SC[C@H](C)CN2CC[C@H](C(C)(C)C)CCC2=O)cc1	n	n	n	n	n	n
CCN1CCN(c2ccc(NC(=O)c3ccc(Br)o3)cc2)CC1	n	n	n	n	n	n
Oc1ccc(/C=N/Nc2ncc(Cl)cc2Cl)cc1	44.3	n	n	n	n	n
COc1cccc(-n2c(C)nnc2SCC(=O)Nc2ccccc2N2CCOCC2)c1	n	n	n	n	7.9	n
O=C(C[C@@H]1C[C@H]2c3cc(NC(=O)C4CCC4)ccc3O[C@H]2[C@@H](CO)O1)NC1CCCCC1	n	x	x	x	x	x
O=C(C[C@@H]1C=C[C@H](NC(=O)c2ccncc2)[C@@H](CO)O1)Nc1ccc(-c2ccccc2)cc1	n	x	x	x	x	x
CCCC(=O)Nc1ccc2c(c1)OC[C@@H](C)N(CC1CCCC1)C[C@H](C)[C@@H](OC)CN(C)C2=O	n	x	x	x	x	x
COc1ccc([N+](=O)[O-])cc1/C=N/Nc1nc(N2CCCCC2)nc(N2CCCCC2)n1	x	n	n	n	n	29
C[C@H]1CN([C@@H](C)CO)C(=O)c2cc(NC(=O)C3CC3)ccc2O[C@H]1CN(C)C(=O)Nc1ccc(C(F)(F)F)cc1	n	x	x	x	x	x
Fc1ccccc1-c1cc2ccccc2cn1	60.6	n	n	n	n	n
Cc1ccc(-c2csc(N/N=C/c3ccco3)n2)cc1	u	n	n	60	n	n
CO[C@@H]1CN(C)C(=O)c2ccc(NC(C)=O)cc2OC[C@@H](C)N(C(=O)c2cnccn2)C[C@@H]1C	n	x	x	x	x	x
COc1ccccc1CNC(=O)C1CCC(=O)N(CCCN2CCCC2=O)C1 (stereo unspecified)	n	n	n	n	n	n
COc1ccc2cc3cc(C(=O)N(C)C4CCCCC4)oc3nc2c1	51	n	n	n	x	n
CC(C)c1ccc(CN2CCC2(C)C(=O)Nc2cnc3ccccc3c2)cc1 (stereo unspecified)	n	n	n	n	n	x
C[C@@H]1CCCCO[C@@H](CN(C)C(=O)CCC(F)(F)F)[C@H](C)CN([C@@H](C)CO)C(=O)c2cc(NS(=O)(=O)c3ccc(F)cc3)ccc2O1	n	x	x	x	x	x
Cc1cccc(NC(=O)NC2CCCCCCC2)c1	62	n	n	n	n	n
C[C@@H]1CN([C@H](C)CO)C(=O)c2cc(-c3ccccc3)cnc2O[C@@H]1CN(C)C(=O)c1ccccn1	n	x	x	x	x	x
Cc1noc(C)c1NC(=O)N(C)C[C@@H]1Oc2ccc(NS(=O)(=O)c3ccccc3)cc2CC(=O)N([C@H](C)CO)C[C@H]1C	n	x	x	x	x	x
CC(=O)Nc1cccc(NC(=O)Nc2ccc(C(C)=O)cc2)c1	n	n	n	n	n	13.3
CCOC(=O)Cn1cnc2c(cnn2-c2ccc(Cl)cc2)c1=O	n	n	x	n	n	n
SMILES	esBAF inh	NadD block	Vif inh	SKN-1 block	SMARCA2 activ	NR3A LBD binder
Cc1ccc(NC(=O)C(=O)c2ccc(C)cc2)cc1	75.5	n	n	37.1	n	n
COc1ccc(-c2cnc3c(c2)C(=O)N([C@H](C)CO)C[C@H](C)[C@H](CN(C)C(=O)CN(C)C)O3)cc1	n	x	x	x	x	x
CSc1ccc(CNc2ccc(C)cc2)cc1	55	n	n	n	n	n
CC1CCCN(C(=O)CCc2nnc(-c3ccc4c(c3)OCO4)o2)C1 (stereo unspecified)	42.1	n	n	n	n	n
O=[N+]([O-])c1cccc(/C=C/c2nc[nH]c2[N+](=O)[O-])c1	n	n	n	n	n	15.9
CC(C)NC(=O)Nc1ccc2c(c1)CC(=O)N([C@H](C)CO)C[C@@H](C)[C@H](CN(C)C(=O)Nc1ccccc1)O2	n	x	x	x	x	x
CCN1C(=NCCc2ccccn2)N[C@@H](c2cccc(F)c2)C(C(=O)OC)=C1C	n	n	n	n	n	n
c1ccc(CSc2ncnc3sccc23)cc1	x	n	n	43.0	n	n
COc1ccc2nc3oc(C(=O)Nc4ccc(OC)c(OC)c4)cc3cc2c1	n	n	n	n	n	17
Cc1ccc(/C(N)=N/OC(=O)c2ccc(C)cc2Cl)cc1	x	n	n	n	n	197
CC1(C)Cc2c(sc3nc(-c4ccccc4)n(N)c(=O)c23)CO1	43	n	n	n	n	n
O=C1/C(=C/c2ccc(N3CCOCC3)o2)SC(=Nc2ccccc2)N1CCc1c[nH]c2ccccc12	n	40.1	x	n	x	n
O=C(NC1CC1)c1c[nH]c2ccc(S(=O)(=O)Nc3cccc(C(F)(F)F)c3)cc2c1=O	n	n	n	n	n	11
CN1CCc2c(sc3c2C(=O)NC(c2ccco2)N3)C1 (stereo unspecified)	n	n	n	n	n	n
COc1ccc(CCNc2oc(COc3ccccc3F)nc2C#N)cc1OC	n	n	n	n	n	n
Cc1noc(C)c1S(=O)(=O)Nc1ccc2c(c1)C(=O)N([C@H](C)CO)C[C@@H](C)[C@H](CN(C)C(=O)Nc1ccc(F)cc1)OCCCC[C@@H](C)O2	n	x	x	x	x	x
Nn1c(SCC(=O)Nc2ccc3c(c2)OCCO3)nnc1-c1ccncc1	n	n	n	n	n	17
COCCn1c(C)cc(C(=O)Cn2nc(C(=O)O)c3ccccc3c2=O)c1C	x	n	n	n	n	n
Brc1ccc(-c2csc(N/N=C/c3ccco3)n2)cc1	u	n	n	65	n	n
COc1ccc(-n2c(=S)[nH]c3sc(-c4ccccc4)cc3c2=O)c(OC)c1	x	n	n	n	n	n
CC1(c2ccc(OC(F)F)cc2)NC(=O)N(/N=C/c2c(O)ccc3ccccc23)C1=O (stereo unspecified)	x	n	n	n	n	12
Cc1ccc(CNC(=S)Nc2ccc(C)c([N+](=O)[O-])c2)cc1	x	n	n	n	n	11
O=C(Nc1ccccc1)C1=C[C@@H](C2CCCCC2)C[C@@H](OCCCCO)O1	n	n	69	n	n	n
COCCNC(=S)N/N=C/c1ccccc1C(=O)O	n	n	n	n	n	n
CC(C)c1ccc(-c2nc3ccccc3s2)cc1	x	n	n	46	n	n
Cn1c(=O)oc2cc(S(=O)(=O)Nc3ccc4c(c3)OCO4)ccc21	45.3	n	n	n	n	n
C[C@@H]1CCCCO[C@@H](CN(C)C(=O)c2ccccc2)[C@H](C)CN([C@@H](C)CO)C(=O)c2cc(NS(=O)(=O)c3ccc(F)cc3)ccc2O1	n	x	x	x	x	x
